Luciferase inh = inhibitors of firefly (Photinus pyralis) luciferase; P08659; purified P. pyralis luciferase, luminescence, biochemical; Potency, µM (highest dose often 115 µM), most hits filed as inhibitors; 76,000 compounds, 2.5% hits; AID 1347043; further: nearly all actives have a fitted effect of over 65% in size
Target sequence (P08659 whole entry, looked up): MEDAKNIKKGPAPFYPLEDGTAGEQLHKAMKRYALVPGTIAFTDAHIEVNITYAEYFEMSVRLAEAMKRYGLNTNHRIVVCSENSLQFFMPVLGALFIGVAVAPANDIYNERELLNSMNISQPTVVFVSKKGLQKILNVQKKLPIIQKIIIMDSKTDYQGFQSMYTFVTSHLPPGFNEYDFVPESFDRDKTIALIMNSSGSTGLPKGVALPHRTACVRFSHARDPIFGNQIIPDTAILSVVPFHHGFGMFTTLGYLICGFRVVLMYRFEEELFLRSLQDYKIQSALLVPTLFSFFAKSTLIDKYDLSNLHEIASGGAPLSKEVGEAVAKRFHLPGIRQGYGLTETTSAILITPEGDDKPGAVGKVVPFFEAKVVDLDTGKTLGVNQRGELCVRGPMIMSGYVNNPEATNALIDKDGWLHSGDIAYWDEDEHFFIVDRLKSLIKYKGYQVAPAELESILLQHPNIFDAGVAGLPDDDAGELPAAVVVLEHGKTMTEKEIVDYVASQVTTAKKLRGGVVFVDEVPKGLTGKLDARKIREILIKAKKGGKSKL
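Cell-free enzyme assay, 10nM P. pyralis luciferase, luciferin and ATP each at 10uM. Inhibition profiled over a 6-point titration, read as luminescence.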
GPT2 inhibitor = inhibitors of human GPT2 alanine aminotransferase; Q8TD30; 100,000 compounds, 0.25% hits; Potency, µM (top dose mostly 57.7 µM), for the others: at the highest dose activity change, negative = inhibition, usual class: inhibitors; Recombinant GPT2, coupled pyruvate oxidase/HRP Amplex Red fluorescence; further: nearly all actives have a fitted effect of over 60% in size
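Fluorescence of coupled pyruvate oxidase/HRP/Amplex Red system (50uM Amplex, 30 min, dark) reports pyruvate formed by GPT2. Enzyme reaction: 10ng/uL GPT2, 2mM L-alanine, 250uM a-KG, 30 min room temperature, pH 7.5; 50uM AOA control.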
3T3 cytotox = cytotoxic compounds in NIH 3T3 cells. NIH 3T3 viability, CellTiter-Glo ATP luminescence, 48-72 h. Potency, µM (highest dose often 96.7 µM), for inactives: at the highest dose activity change, negative = cytotoxicity, actives largely listed as inhibitors. 94,000 compounds, 4.3% hits. AID 1345082; further: nearly all actives have a fitted effect of over 55% in size
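Viability of NIH 3T3 cells after 48 or 72 hr compound treatment at 37 °C was assessed by CellTiter-Glo, with luminescence imaged following a 10 min room-temperature step.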
HEK293 tox = HEK 293 cell cytotoxicity. HEK 293 viability, ATP luminescence (CellTiter-Glo), 48-72 h. Potency, µM (top dose mostly 115 µM), for the others: top-dose activity change, negative = cytotoxicity, most hits filed as inhibitors. 94,000 compounds, 6.6% hits; further: nearly all actives have a fitted effect of over 60% in size
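HEK 293 seeded at 250 cells/well receive compound via pintool. After 48 or 72 hr at 37 degree Celsius, 5% CO2 and 95% humidity, CellTiter-Glo is dispensed and luminescence read following 10 min at room temperature.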
hNpr1 antagonist = blocks ANP-stimulated signaling of human Npr1 receptor; Potency, µM (doses to about 46.3 µM), without a hit: at the top dose activity change, negative = inhibition, hits mostly inhibitors; AID 1347048; P16066; 76,000 compounds, 1.6% hits; HEK293 hNpr1 GloSensor cGMP, ANP-stimulated luminescence; calls by dose curve; further: nearly all actives have a fitted effect of over 60% in size
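HEK293 cells stably expressing human Npr1 and cGMP GloSensor pGS-40F, loaded 2 h with 2% GloSensor reagent, given compound 30 min at room temperature. Luminescence read before and 20 min after 0.1 nM hNppA.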
Starred values were filed as active, the others as inactive; i = inactive; ? = inconclusive; . = no result shown; [ ] = another dose, or the depositor's remark. An excerpt weighted towards active compounds, which were near 10% of everything screened. Unless noted, the call rests on the fitted dose curve; in most records, active means well fitted curve in the direction sought with a large enough effect; inconclusive means small, poorly fitted or top-dose-only effect, or another doubt; inactive means no such curve, though single readings can be large; an effect the other way counts as inactive or inconclusive. On the % scale 0 is the no-effect control and ±100 the full control effect; potency means the concentration at half of the fitted maximal effect.

SMILES	Luciferase inh	GPT2 inhibitor	3T3 cytotox	HEK293 tox	hNpr1 antagonist
O=C(NCc1ccc(Cl)cc1)c1cn2cc(-c3cccc(C(F)(F)F)c3)sc2n1	.	i	?	?	.
c1ccc(Oc2ccc(Nc3cnc4ccc(N5CCOCC5)nn34)cc2)cc1	i	-14%[88.5 µM]	45µM*	?	?
CC1Oc2ccc(NC(=O)c3ccc([N+](=O)[O-])cc3)cc2CN(Cc2ccccc2F)C1=O (stereo not given)	i	i	?	32µM*	-13%
COc1cccc(-c2ccc(C(=O)NCCNC(=O)c3ccccc3C)cc2)c1	.	.	-19%	-27%	.
CC1(COCC2CC2)COc2ccc(C(=O)NCc3ccccc3)cc2N1 (stereo not given)	i	-2%[88.5 µM]	?	?	-7%[70.6 µM]
FC(F)(F)c1ccc2nc([C@H]3CCN(CC4CC4)C3)[nH]c2c1	28µM*	-8%[88.5 µM]	?	?	-6%[70.6 µM]
C#CCNC(=O)CNC(=O)c1cccc(-c2ccc(C(F)(F)F)cc2)c1	.	-1%	-27%	?	.
CN1C[C@H](NCc2cccc(Cl)c2)CCC[C@@H](C(=O)NCc2cc(F)cc(F)c2)CC1=O	i	i	?	45µM*	5%
CCCn1c(C)cnc1CCNC(=O)C1(c2ccc(OC)cc2)CC1	.	i	-19%	-15%	.
COc1cccc(CN2C[C@@H](F)[C@@H](OCc3nc4ncccc4[nH]3)C2)c1	i	i	?	?	-8%[70.6 µM]
O=C(CN1C(=O)C(c2ccccc2)=NC12CCCCC2)NCc1ccccc1	i	3%	?	45µM*	0%
O=C(C1CC1)N1CCCC(N2CCN(c3cccc(C(F)(F)F)c3)CC2)C1 (stereo not given)	i	i	-27%	?	7%
CNC(=O)C1CCCN(Cc2cccc(-c3cccs3)c2)C1 (stereo not given)	.	.	-29%[138 µM]	100µM*	.
O=C1[C@H]2CC[C@H](CN(Cc3ccc(-n4ccnc4)cc3)C2)N1CC1CCC1	i	i	40µM*	?	?
Cc1nn(-c2ccccc2)c(C)c1[C@@H]1C=C[C@@H](NCc2cccc(C#N)c2)C1	i	-8%[88.5 µM]	?	63µM*	-13%[70.6 µM]
CC(=O)NCCc1c[nH]c2ccc(O)cc12	.	3.2µM*	.	.	.
Cc1ccc(OCc2nc(C3CN(C(=O)c4cc(C)n(C)n4)C3)no2)cc1	i	i	?	?	-8%
COc1ccc2[nH]c3c(c2c1)CCNC31CCN(C(=O)C2CC=CC2)CC1	i	-10%	-20%	45µM*	4%
Cc1ccc(C(=O)N2CCC(C(=O)N3CCC(N4Cc5cccn5C4=O)CC3)CC2)cc1	.	i	-17%	-14%	.
COc1cccc(-c2nccc3c(=O)cc(N4CCOCC4)oc23)c1	i	-8%[88.5 µM]	20µM*	?	9%[70.6 µM]
Fc1ccc(-c2noc([C@@H]3Cc4nc[nH]c4CN3Cc3ccccc3)n2)cc1Cl	i	i	71µM*	71µM*	-26%[70.6 µM]
Cc1ccc(C2Cn3cnc(C(=O)N4CCC(C(=O)NCc5ccccc5F)CC4)c3CO2)cc1 (stereo not given)	?	0%	-3%	-13%	-13%
O=C(NCC(F)F)C1CCN(c2nccc(Nc3ccccc3Cl)n2)CC1	.	4%	?	?	.
CCCS(=O)(=O)N1CC(c2nc(-c3ccncc3)no2)C1	.	i	-21%	-15%	.
Cc1cccc(C(=O)N2CCN(C(=O)c3nnn4c3COC(c3ccc(Cl)cc3)C4)CC2)c1 (stereo not given)	i	-10%	-23%	?	-14%
SMILES	Luciferase inh	GPT2 inhibitor	3T3 cytotox	HEK293 tox	hNpr1 antagonist
O=C(NCCc1ccccc1F)c1ccc2oc(-c3ccccn3)nc2c1	.	i	-11%	-1%	.
Cc1ccc([S+](=O)([O-])N2CCN(C(=O)c3cccc(-c4ccccn4)c3)CC2)cc1	.	-7%	?	?	.
Cc1ccc(CN2C[C@H]3CN(Cc4ccc(OC(F)(F)F)cc4)CCN3C2=O)cc1	i	-23%[88.5 µM]	50µM*	71µM*	?
COc1ncccc1-c1ncc2c(n1)OCCN(c1cccc(C(F)(F)F)c1)C2=O	i	-9%[88.5 µM]	25µM*	-16%[172 µM]	1%[70.6 µM]
C#CCNC(=O)C1CCCN1Cc1cccc(-c2ccc(C)c(Cl)c2)c1 (stereo not given)	.	.	40µM*	40µM*	.
COc1ccc(Nc2ccnc(N3CCCC(C(=O)NCc4ccccc4)C3)n2)cc1 (stereo not given)	.	i	35µM*	40µM*	.
CCOC(=O)c1ccc(NC(=O)Cn2ccn3nc4c(c3c2=O)CCCCC4)cc1	i	i	?	45µM*	-4%
O=C(O)COc1ccc(-c2nccc3c2C(=O)N(Cc2c[nH]c4ccccc24)CC(CNC(=O)Cc2ccc(Cl)cc2)O3)cc1 (stereo not given)	i	i	?	-1%	2%
Cc1ccc(C(=O)N2CCc3nc(C(C)C)nc(-c4ccc(Cl)cc4)c3CC2)cc1	.	i	?	79µM*	.
COc1ccnc(-c2nnc3ccc(N4CCc5ccccc5CC4)nn23)c1	i	-13%[88.5 µM]	50µM*	56µM*	5%[70.6 µM]
O=C(c1ccsc1)N1CCC(N2C(=O)C3(CCCCC3)C2c2ccncc2)CC1 (stereo not given)	.	i	-29%	-1%	.
COc1ccc(C2Cn3cnc(C(=O)N4CCC(C(=O)NCc5ccc(F)cc5)CC4)c3CO2)cc1 (stereo not given)	i	-10%	0%	-3%	-1%
COc1ccccc1CN1Cc2cc(NC(=O)c3ccc([N+](=O)[O-])cc3)ccc2OC(C)C1=O (stereo not given)	i	i	?	?	1%
CCN1CCN(C(=O)c2ccc3nnc(Cc4ccco4)n3c2)CC1	.	i	-18%[138 µM]	3%[172 µM]	.
CC(=O)c1c(O)cc(O[C@@H]2O[C@H](CO)[C@@H](O)[C@H](O)[C@H]2O)cc1O	.	i	.	.	.
O=C1NC(=NC2CCCCC2)C2(CCCN(Cc3cccnc3)C2)N1c1cc(F)cc(F)c1 (stereo not given)	.	0%	11µM*	-10%	.
O=C1NC(=NC2CCCC2)C2(CCN(Cc3cccnc3)C2)N1c1cc(F)cc(F)c1 (stereo not given)	.	-6%	32µM*	i	.
Cc1sc2ccn(C)c(=O)c2c1C(=O)N1CCN(c2ccc(Cl)cc2)CC1	i	i	-15%	79µM*	-11%
COc1ccccc1CNC(=O)c1ccc2c(c1)CC(=O)N2Cc1ccc(F)cc1	i	-8%	?	?	-14%
N#Cc1cccnc1-c1ccc(C(=O)N2CCC(NC(=O)Cc3cccc(Cl)c3)CC2)cc1	.	-6%	?	?	.
Cc1ccc(S(=O)(=O)N2CCC(Oc3ncccc3C(=O)N(C)C)C2)cc1Cl (stereo not given)	i	4%	?	-17%	-1%

Screening data: PubChem, National Center for Advancing Translational Sciences (NCATS)
